Results reported in PubChem BioAssay AID620 (Sanford-Burnham Center for Chemical Genomics, 2007).
The whole screen tested about 87,000 compounds, of which about 360 (0.41%) were called active. The list comes from a sample in which actives are over-represented; it also holds similar structures and randomly drawn compounds. A number with no mark means an inactive call. Rule as the data show it: active = cytotoxicity above about 50%; inactive = the rest.

Experiment: HT1080 cell viability loss – fluorescence readout (AID 620);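 also: cells exposed to compound overnight then 4 h with Alamar Blue; 0% = vehicle DMSO and 100% = killing control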
Conditions: at 10 µM, stronger effect = higher value

SMILES | cytotoxicity
CCc1ccc(OC)c(S(=O)(=O)Nc2ccccc2C)c1 | 3.8%
CCN(CC)c1ccc2cc(-c3nc4ccccc4n3C)c(=O)oc2c1 | 62% (active)
CC1C(=O)CCN(C(C)C)C1C (stereo unspecified) | -13.7%
COc1ccc(N(CC(=O)Nc2cc(Cl)ccc2OC)S(=O)(=O)c2c(C)noc2C)cc1 | 53.8% (active)
CCOCCCn1c(SCC(=O)Nc2ccc(C(N)=O)cc2)nc2ccccc2c1=O | -6%
CCOc1ccc(N(CC(=O)NC(C)(C)C)S(=O)(=O)c2c(C)noc2C)cc1 | -10.4%
CC(C)NC(=O)c1ccccc1-c1nc(-c2ccccc2Cl)no1 | 50.9% (active)
COc1ccc(CCn2c(-n3nc(C)cc3C)nc3c2c(=O)[nH]c(=O)n3C)cc1 | 55.6% (active)
Cc1ccc(S(=O)(=O)N2CCN(C(=O)c3ccc(OCc4c(C)noc4C)cc3)CC2)cc1 | -2.3%
CCOC(=O)COc1ccc(S(=O)(=O)N2CCN(c3ccccc3F)CC2)cc1 | -0.3%
Cc1ccc(-c2csc3ncn(/N=C/N(C)C)c(=O)c23)o1 | 1.3%
O=C(OCn1ncc(Br)c(Br)c1=O)c1c(F)cccc1F | 100% (active)
COc1ccc(N2CCN(c3ncnc4nc[nH]c34)CC2)cc1 | -6.5%
Cc1ccc(C)c(NC2=NC3(CCCCC3)N=C(N)N2)c1 | 4.3%
CCC1Oc2ccccc2N(CC(=O)NCCCN2CCOCC2)C1=O (stereo unspecified) | -2.1%
CCc1ccc2nc(SCC(=O)N3CC(=O)Nc4ccccc43)c(C#N)cc2c1 | -5.8%
C=CCN=C(NC#N)SCCc1ccccc1 | -4.6%
COC(=O)Nc1nc2ccc(C(=O)c3ccccc3)cc2[nH]1 | 61.1% (active)
COc1ccccc1-c1nnc2n1N=C(c1ccc(O)c(O)c1)CS2 | 48%
CCOc1ccc(NC2=NC(C(=O)NCc3ccccc3)CC(=O)N2)cc1 (stereo unspecified) | 7.4%
CCn1c(=O)n(CC)c2cc(S(=O)(=O)N3CCC(c4ccccc4)CC3)ccc21 | -6.5%

SMILES | cytotoxicity
CCOC(=O)c1c(C)sc2c1N(C(C)=O)c1cc(Cl)ccc1S2 | 17.6%
Nc1nc(SCc2ccc(Cl)cc2)ns1 | -0.5%
CCOC(=O)c1c(C)[nH]c(C(=O)OCC(=O)Nc2cc(C)ccc2OC)c1C | -1.2%
Nc1nc(SCC(=O)Nc2ccccc2-c2ccccc2)n[nH]1 | 0.1%
CC1=C(C)CC(C(=O)NCC(=O)c2ccccc2)C(C(=O)O)C1 (stereo unspecified) | -5%
COc1ccc(-c2cc(C(=O)N3CCN(c4ccccn4)CC3)c3ccccc3n2)cc1 | 3.7%
COc1ccc(-c2cn3ccccc3n2)cc1OC | 14.9%
Clc1cccc(-c2nnc(SC/C=C/c3ccccc3)n2Cc2ccco2)c1 | -0.5%
CCn1c(SCC(=O)c2ccc(NS(=O)(=O)c3ccccc3)cc2)nnc1-c1cccs1 | -0.1%
CCCCOc1ccc(Br)cc1/C(C)=N/NC1=NCCN1 | 65.1% (active)
COc1ccc(CC(=O)NC2CCN(CC(=O)Nc3ccc4c(c3)OCCO4)CC2)cc1OC | -8.3%
O=C(CSc1nnc(COc2ccc(F)cc2)o1)N1c2ccccc2CCc2ccccc21 | -8%
CCc1cc(C)c(O)c(CC)n1 | -4.2%
Cn1c(=O)c2c(nc(SCCN3CCOCC3)n2Cc2ccc(Cl)cc2)n(C)c1=O | -7%
COc1ccc(C2=NOC(C(=O)NCc3cccs3)C2)cc1 (stereo unspecified) | 7.4%
CCOC(=O)C1CCCN(C(=O)C2CCN(S(=O)(=O)c3cnc[nH]3)CC2)C1 (stereo unspecified) | 3.9%
COc1ccccc1NC(=O)c1oc2ccccc2c1NC(=O)c1cc(OC)c(OC)c(OC)c1 | 50% (active)
Cc1ccccc1Cc1c(C)nc2nc(SCC(=O)NCc3ccco3)nn2c1C | -13.4%
Cc1nn(-c2ccccc2)c(C)c1C(=O)OCC(=O)NCc1ccco1 | -6.6%
CCOC(=O)c1[nH]c(C)c(C(=O)Nc2cc(Cl)ccc2C)c1C | 52% (active)
COc1ccccc1-c1nnc(Nc2nc3c(OC)cccc3s2)o1 | 51.8% (active)

SMILES | cytotoxicity
CCOc1ccc(NC(=O)Cn2nnc(C(=O)NCc3ccco3)c2N)cc1 | 11.4%
O=C(Nc1cccc(-c2nc3ccccc3o2)c1)c1ccc(N2C(=O)C3C4C=CC(C4)C3C2=O)cc1 (stereo unspecified) | 21.5%
COCCCNC(=O)CC(NS(=O)(=O)c1ccc(Cl)cc1)c1ccco1 (stereo unspecified) | -9.5%
O=C(CN1CCN(c2ccccn2)CC1)N1c2ccccc2Sc2ccc(C(F)(F)F)cc21 | 6.6%
COC(=O)c1sc(NC(=O)c2oc3ccccc3c2C)nc1C | -14.4%
CCC1=C2CC[C@H]3C(=O)N(CC)C(=O)[C@H]3[C@H]2[C@@]2(Cc3ccccc3)C(=O)N(CC3CC3)C(=O)N2C1=O | 2.7%
COC(=O)c1c(C)oc2c1cc(NS(=O)(=O)c1cccs1)c1ccccc12 | 0.6%
Cc1oc(-c2ccccc2F)nc1CN1CCC(C(=O)NCc2cccs2)CC1 | -2.2%
CCOc1cc(S(=O)(=O)N2CCN(c3ccc(F)cc3)CC2)c(OCC)cc1-n1cnnn1 | 2.6%
O=C(Nc1cccnc1)c1cc(-c2ccccc2)on1 | 8.8%
Cc1ccc2[nH]c3c(=O)n(CCCN4CCOCC4)cnc3c2c1 | -1.5%
CCOC(=O)C1=C(C)N(CCCC(=O)O)C(=O)NC1c1ccccc1OC(=O)c1cccs1 (stereo unspecified) | -19.7%
COCCNC(=O)c1cc2c(=O)n3cccc(C)c3nc2n(Cc2ccncc2)c1=N | 17.6%
O=C(CCl)N(c1ccccc1)c1c[nH]c2ccccc12 | 71% (active)
CCOc1ccc(N(C(=O)Cn2nnc3ccccc32)C(C(=O)NC(C)(C)CC)c2cccn2C)cc1 (stereo unspecified) | 15%
CC(C(=O)OCc1nnc(-c2ccccc2)o1)N1C(=O)c2ccccc2C1=O (stereo unspecified) | 4.5%
N#CC1=C(N)Oc2cc(O)ccc2C1c1ccncc1 (stereo unspecified) | -6.2%
O=C(NCc1ccccn1)C1CCCN(Cc2cnn(-c3ccccc3)c2-n2cccc2)C1 (stereo unspecified) | -8.2%
CCOC(=O)CNC(=O)C(Cc1ccccc1)NS(=O)(=O)c1ccc2c(c1)CCC(=O)N2 (stereo unspecified) | 0.8%
